Shown are actives, neighbours in structure and some others; about 1.7% of the full set was active somewhere.
p53ts 32C kill: cytotoxicity in p53ts cells at permissive temperature; H1299-p53A138V at 32C, ATP luminescence viability, 24 h; 0.93% of 130,000 active; Potency, µM (top dose mostly 46.1 µM), inactives show at the top dose activity change, negative = cytotoxicity, most hits filed as cytotoxic;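 note: 0% = DMSO and -100% = full killing by reference compound; nearly all actives have a fitted effect of over 55% in size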
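Viability by ATPlite luminescence after 24 h compound treatment (up to 46 uM) at the permissive 32C. Cells are H1299 carrying p53 A138V. Scale runs from DMSO basal to 100 uM tamoxifen as full kill; AC50 from Hill fits.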
p53ts 39C kill: p53ts cell cytotoxicity, nonpermissive temperature | Potency, µM (titrated, usually from 46.1 µM), for the others: at the highest dose activity change, negative = cell killing, actives largely listed as cytotoxic | 1.5% of 130,000 active | H1299-p53A138V viability at 39C, ATP luminescence, 24 h; note: % is set by controls: 0 for no effect and ±100 for the full control effect; nearly all actives have a fitted effect of over 55% in size
Imprint erasure: induces erasure of genomic imprints in mouse ES cells. 0.02% of 110,000 active. mouse ES Peg3-LacZ reporter, beta-gal luminescence, 40 h. Potency, µM (top dose mostly 60.7 µM), for the others: top-dose activity change, positive = activation, hits mostly activators
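Readout: BetaGlo luminescence (5 min, room temp) for LacZ from the normally silent maternal Peg3 allele in female Peg3LacZ-Neo ES cells. Cells 300/well, 40 h, 37C, 5% CO2. Data normalized per plate to negative controls.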
IkB sig inh: IkB pathway inhibition in ABC-DLBCL cells. ABC-DLBCL IkBa-CBG/CBR dual luciferase ratio, 4 h; response scale: scaled: untreated 0%, proteasome inhibitor 100%. Potency, µM (titrated, usually from 57.1 µM), inactives show at the highest dose IkBa stabilization activation. 0.04% of 110,000 active; active = well fitted curve in the direction sought with a large enough effect in the signal ratio, not every such curve was filed as active; inconclusive = small, poorly fitted or top-dose-only effect, or a change in a side signal; the % refers to the signal ratio;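 note: the direction sought is a rising ratio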
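In this assay, an IκBα–CBG68 fusion accumulates when IKK-driven degradation is blocked; native CBR normalizes for cell number. OCI-Ly3 cells were treated 4 h with compound and doxycycline, then green and red light read after Chroma-Glo addition.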
Starred values were filed as active, the others as inactive; ? = inconclusive; . = not tested or not shown; ! = a repeat was not active; [ ] = dose if it differs, or a comment. Unless noted, calls come from the whole dose curve; as a rule, active = well fitted curve in the direction sought with a large enough effect; inconclusive = small, poorly fitted or top-dose-only effect, or another doubt; inactive = no such curve, though single readings can be large; an effect the other way counts as inactive or inconclusive. Potency is the fitted concentration of half-maximal effect.

SMILES | p53ts 32C kill | p53ts 39C kill | Imprint erasure | IkB sig inh
CCN(c1ccccc1)S(=O)(=O)c1ccc(NC(=O)c2nc(S(C)(=O)=O)ncc2Cl)cc1 | ? | 3.16µM* | -39.3%[10.9 µM] | -2.1%
c1ccc(-c2noc(COc3ccc4c(c3)OCO4)n2)cc1 | -2.7% | 2.5% | -0.8% | -1.1%
COc1ccc(Cl)cc1NC(=O)CCCS(=O)(=O)c1nc(-c2ccc(OC)c(OC)c2)cc(C(F)(F)F)n1 | ? | 3.16µM* | -30.3%[10.9 µM] | ?
O=C(Nc1ccc2nc3ccccc3nc2c1)c1ccccc1 | ? | 10µM* | . | .
Cc1ccc(C(=O)Nc2nnc(SCC(=O)N3CCCc4ccccc43)s2)cc1 | . | 0.562µM* | . | .
CN(C)c1ccc(-c2nccc(NCc3cccs3)n2)cc1 | 7.94µM* | 5.01µM* | -32.4% | 12.7%[11.4 µM]
O=C(Cc1cc(=O)[nH]c(=O)[nH]1)NCC1CCCO1 (centres undefined) | -9.9% | 20µM* | -26.0% | ?
CCN(CC)S(=O)(=O)c1nnc(NC(=O)COc2ccc(Cl)cc2)s1 | ? | 15.8µM* | 16.5%[10.9 µM] | ?
CCOc1ccc(-c2[nH]ncc2Oc2cccc(OC)c2)c(O)c1 | -23.3% | 15.8µM* | -21.6% | 6.3%
Cc1ccc(C(=O)Nc2ccccc2C(=O)NC(CC(=O)O)C(=O)O)cc1 (centres undefined) | -23.6% | -24.6% | -30.8% | ?
Cc1ccc(C2c3c(-c4cc(C)ccc4O)n[nH]c3C(=O)N2Cc2ccco2)cc1 (centres undefined) | ? | 25.1µM* | -6.0%[10.9 µM] | ?
CCN(CC)C(=O)c1sc2nc(-c3ccc(OC)cc3)cn2c1C | ? | ? | -59.6% | 4.2%
CSc1ccc2c(c1)N(CC[C@H]1CCCCN1C)c1ccccc1S2 | . | 12.6µM*! | -16.2%[16.8 µM] | 0.5%[25.6 µM]
CCCCCCC1Cc2cc(OC)c(OC)cc2C(C(C(=O)OCC)C(=O)OCC)O1 (centres undefined) | 3.1%[9.22 µM] | -5.1%[9.22 µM] | . | .
COC(=O)c1cc2oc3ccccc3c2n1CC(=O)Nc1ccc(F)c(Cl)c1 | 1.6% | -26.9% | -7.2%[10.9 µM] | ?
CCN(c1cccc(C)c1)C(CNS(=O)(=O)c1ccccc1)c1ccccc1 (centres undefined) | 17.4% | 12.6µM* | 1.9%[10.9 µM] | ?
COc1ccc(N(CC(C)C)S(=O)(=O)c2nnc(NC(=O)c3cccs3)s2)cc1 | -10.3% | -24.4% | -17.5%[10.9 µM] | ?
Cc1nn(CC(=O)Nc2ccccc2C(F)(F)F)c(=O)c2cccn12 | ? | ? | -17.5%[10.9 µM] | ?
CCN(CCCNC(=O)c1cc2c(=O)n(C)c3ccccc3c2s1)c1ccccc1 | -14.3% | ? | -6.8%[10.9 µM] | 1.6%
O=c1c2c(nc3c(-c4ccc(Cl)cc4)c[nH]n13)CCCC2 | -15.9% | 20µM* | -8.7% | ?
COC(=O)c1cccc(NC(=O)c2cccc(OC)c2)c1 | ? | ? | -85.7% | 3.4%
C[C@H](O)[C@H](O)[C@@H](O)c1cnc2nc(N)[nH]c(=O)c2n1 | . | . | . | 0.6%[11.4 µM]
O=C1N[C@@H](Cc2ccccc2)C(=O)N2CCCC12 (some centres undefined) | . | . | -10.8%[97.3 µM] | .
CC[C@@]1([C@@H]2O[C@@H]([C@H]3O[C@@](O)(CO)[C@H](C)C[C@@H]3C)C[C@@H]2C)CC[C@H]([C@]2(C)CC[C@]3(C[C@H](O)[C@@H](C)[C@@H]([C@@H](C)[C@@H](OC)C(C)C(=O)O)O3)O2)O1 (some centres undefined) | . | . | 3.9% | .
N#Cc1ccc(CN2CC3(CCN(C(=O)c4ccco4)CC3)C2)cc1 | 0.6% | 16.8% | . | -1.1%[11.4 µM]
SMILES | p53ts 32C kill | p53ts 39C kill | Imprint erasure | IkB sig inh
CC(C)c1ccc(C(=O)CC2(O)C(=O)N(CCc3ccccc3)c3ccc(Cl)cc32)cc1 (centres undefined) | ? | 15.8µM* | -7.9%[10.9 µM] | ?
CCCCCOc1ccccc1CN1C(=O)C(=O)c2cc(C)ccc21 | 1.4% | 12.6µM* | 16.6%[10.9 µM] | 0.0%
CC1=C(C(=O)Nc2ccc(C)cc2C)C(c2cc(Br)ccc2F)n2ncc(C(=O)Nc3ccc(C)cc3)c2N1 (centres undefined) | ? | 12.6µM* | -20.0%[10.9 µM] | ?
Cc1cccc(NC(=O)Nc2ccc(F)cc2)n1 | -25.2% | -27.2% | -16.8%[10.9 µM] | 6.7%
Cc1cccc(NC(=O)CSc2nc3ccc(NC(=O)COc4ccccc4F)cc3s2)c1 | ? | 10µM* | -14.3%[10.9 µM] | -1.6%
COC(=O)C(Cc1c[nH]c2ccccc12)NC(=O)COc1ccc(Cl)cc1Cl (centres undefined) | -3.0% | ? | -3.9%[10.9 µM] | ?
Cn1c(CSCc2ccc(F)cc2)nnc1SCC(=O)Nc1nccs1 | 9.2% | 8.7% | -19.9% | 2.7%
c1ccc(CNc2nc3ccccc3[nH]2)cc1 | 10µM* | ? | -65.3% | -0.8%
Cc1nc(-c2ccc(C)c(N3CCN(C(=O)Nc4cccc(Cl)c4C)CC3)c2)no1 | 3.5% | -23.7% | 18.0%[10.9 µM] | ?

Screening data deposited in PubChem BioAssay by National Center for Advancing Translational Sciences (NCATS).
